# Reference: PubChem BioAssay (NCATS)
# Records with an inconclusive call do not appear. Where a call stands in place of a potency, no number is given. Active and inactive are the calls of the source. The call rests on the fitted dose curve; in most records, active means well fitted cell-killing curve with a large enough effect; inconclusive means small, poorly fitted or top-dose-only effect; inactive means flat fitted curve, though single readings scatter.
# Assay: MultiTox-Fluor Cytotoxicity Assay - LYMP1-001 - Live Cells (AID 947)
# Settings: LYMP1-001 lymphoblastoid cells, live-cell protease fluorescence viability; series mostly up to 92.2 µM
# Potency means the concentration at half of the fitted maximal effect.
row,Structure (SMILES),Potency
1,COc1cccc2c1C(=O)c1c(O)c3c(c(O)c1C2=O)C[C@@](O)(C(C)=O)C[C@@H]3O[C@H]1C[C@H](N)[C@H](O)[C@H](C)O1,631 nM (active)
2,CC(=O)O[C@]1(C(C)=O)CC[C@H]2[C@@H]3C[C@H](C)C4=CC(=O)CC[C@]4(C)[C@H]3CC[C@@]21C,inactive
3,O=C(O)CCCCC(=O)O,inactive
4,CC(O)C(=O)O (configuration not stated),inactive
5,COc1cccc2c1C(=O)c1c(O)c3c(c(O)c1C2=O)C[C@@](O)(C(=O)CO)C[C@@H]3O[C@H]1C[C@H](N)[C@H](O)[C@H](C)O1,1580 nM (active)
6,C[C@]12CC[C@@H]3c4ccc(O)cc4CC[C@H]3[C@@H]1CC[C@@H]2O,inactive

# Assay: Cell Viability - LYMP1-002 - Assay at 16 hr (AID 948)
# Settings: LYMP1-002 lymphoblastoid cell viability; series mostly up to 92.2 µM
# Outline: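 Seed 2500 LYMP1-002 cells per well in complete medium and hold 5 hr at 37 C. Add compound across a concentration series and incubate 16 hr at 37 C. Add CellTiter-Glo, wait 30 min at room temperature, read luminescence.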
row,Structure (SMILES),Potency
1,COc1cccc2c1C(=O)c1c(O)c3c(c(O)c1C2=O)C[C@@](O)(C(C)=O)C[C@@H]3O[C@H]1C[C@H](N)[C@H](O)[C@H](C)O1,794 nM (active)
2,CC(=O)O[C@]1(C(C)=O)CC[C@H]2[C@@H]3C[C@H](C)C4=CC(=O)CC[C@]4(C)[C@H]3CC[C@@]21C,inactive
3,O=C(O)CCCCC(=O)O,inactive
4,CC(O)C(=O)O (configuration not stated),inactive
5,COc1cccc2c1C(=O)c1c(O)c3c(c(O)c1C2=O)C[C@@](O)(C(=O)CO)C[C@@H]3O[C@H]1C[C@H](N)[C@H](O)[C@H](C)O1,3160 nM (active)
6,C[C@]12CC[C@@H]3c4ccc(O)cc4CC[C@H]3[C@@H]1CC[C@@H]2O,inactive
